High-throughput results deposited in PubChem by Sanford-Burnham Center for Chemical Genomics.
A3A deaminase: human APOBEC3A DNA deaminase inhibition | P31941 | recombinant A3A, FAM/TAMRA ssDNA deamination fluorescence | inhibition, % at 20 µM | actives 0.41% (n = 330,000);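 active = at least 40% inhibition at 20 µM here, with at most 30% in a related deaminase screen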;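 note: plate controls were A3A with DMSO for no effect and wells lacking A3A enzyme for full effect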
PABP FP inh: blocks human PABP binding to poly(A) RNA | P11940 | fluorescence polarization | calls only at 35 µM | actives 1% (n = 290,000) | AID 2014;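 note: calls also rest on retests at 20 µM and on dose response follow-up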
Target sequence (P11940 whole entry, looked up): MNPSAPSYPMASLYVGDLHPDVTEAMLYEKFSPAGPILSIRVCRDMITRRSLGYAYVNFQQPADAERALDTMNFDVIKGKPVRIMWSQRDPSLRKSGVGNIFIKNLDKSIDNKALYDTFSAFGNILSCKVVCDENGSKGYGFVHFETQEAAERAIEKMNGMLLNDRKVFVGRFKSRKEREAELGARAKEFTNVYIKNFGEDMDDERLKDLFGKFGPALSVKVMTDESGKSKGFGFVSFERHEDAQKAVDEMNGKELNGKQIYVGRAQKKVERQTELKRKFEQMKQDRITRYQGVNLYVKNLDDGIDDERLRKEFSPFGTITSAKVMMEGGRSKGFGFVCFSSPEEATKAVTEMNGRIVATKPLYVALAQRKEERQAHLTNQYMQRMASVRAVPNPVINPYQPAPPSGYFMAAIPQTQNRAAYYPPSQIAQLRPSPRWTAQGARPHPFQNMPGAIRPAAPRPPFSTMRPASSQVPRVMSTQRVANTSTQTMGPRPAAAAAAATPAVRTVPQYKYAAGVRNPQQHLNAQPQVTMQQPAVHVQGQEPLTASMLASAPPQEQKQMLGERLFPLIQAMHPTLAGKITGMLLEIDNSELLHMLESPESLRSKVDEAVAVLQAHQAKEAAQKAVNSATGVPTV
eIF4H FP inh: inhibitors of RNA binding by human eIF4H; eIF4H fluorescence polarization binding assay; inhibition, % at 35 µM; actives 0.94% (n = 290,000); Q15056;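 note: calls also rest on retests at 20 µM and on dose response follow-up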
MLLE-PAM2 inh: inhibitors of microRNA-mediated deadenylation, human PABP1 MLLE binding. GST-MLLE / FITC-PAM2 fluorescence polarization. inhibition, % at 20 µM. actives 0.36% (n = 360,000); in the data active = inhibition above about 35%, passing the limit was not always enough;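 note: plate controls were DMSO wells with GST-MLLE for no effect and wells lacking GST-MLLE protein for full effect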
APOBEC3G inh: inhibitors of human APOBEC3G DNA deaminase. AID 493012. actives 0.28% (n = 330,000). Q9HC16. inhibition, % at 20 µM. recombinant A3G, ssDNA deamination FAM/TAMRA fluorescence;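 active = inhibition of at least 40% at 20 µM, with no more than 30% in the related APOBEC3A deaminase screen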;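 note: plate controls were DMSO wells with A3G for no effect and wells lacking A3G enzyme for full effect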
PHOSPHO1 inh: blocks human PHOSPHO1 phosphatase activity; Q8TCT1; recombinant PHOSPHO1, absorbance phosphatase assay; inhibition, % at 13.3 µM; actives 1.1% (n = 290,000); AID 1565; in the data active = inhibition above about 60%
A3A conf: APOBEC3A (human) deaminase inhibition, confirmed | shares compounds with A3A deaminase | recombinant A3A, ssDNA deaminase UDG fluorescence assay | inhibition, % at 20 µM | actives 63% (n = 1,400) | AID 493151;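 active = inhibition reaching a set limit, 80% of the first screen's cutoff, at 20 µM in any replicate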;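 note: plate controls were DMSO wells with A3A for no effect and wells lacking A3A enzyme for full effect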
UDG ctr A3A: inhibits UDG, flagging false APOBEC3A inhibitors | AID 504714 | 1,000 tested, under 10 active | UDG counterscreen, FAM/TAMRA uracil oligo fluorescence | shares compounds with A3A deaminase | inhibition, % at 20 µM
* marks the source's active call; other numbers are inactive results. In the library only some 2.6% were active in any assay of this set; here they are far more common. Unless noted, the rule behind the calls is not given here.

For COc1ccc(NC(=O)COC(=O)c2ccc(S(=O)(=O)N3CCCCC3)cc2)c(OC)c1 the results were MLLE-PAM2 inh -1.
CC(=O)Nc1ccc(NC(=O)CCC(=O)OCC(=O)c2ccc(C)c([N+](=O)[O-])c2)cc1 was read as A3A deaminase -2, PABP FP inh inactive, eIF4H FP inh -16, MLLE-PAM2 inh 10, APOBEC3G inh -5 and PHOSPHO1 inh -4.
`Cc1ccc(N2CC(C(=O)Nc3cccc(C(=O)NC4CC4)c3)CC2=O)cc1` (centres undefined) gave A3A deaminase 41*, MLLE-PAM2 inh -13, APOBEC3G inh 7 and A3A conf 23.
For N#C/C(=C(/O)COc1ccccc1)c1nc2ccccc2s1 the results were A3A deaminase 6, PABP FP inh inactive, eIF4H FP inh -6, MLLE-PAM2 inh -1, APOBEC3G inh 4 and PHOSPHO1 inh 11.
`C[n+]1ccccc1C1CCCC/C1=N\NC(N)=S` (centres undefined) gave A3A deaminase 84*, PABP FP inh inactive, eIF4H FP inh 2, MLLE-PAM2 inh -147, APOBEC3G inh 14, PHOSPHO1 inh 15, A3A conf 55* and UDG ctr A3A -1.
For CN(C)c1ccc(O)c2c1CC1CC3[C@@H](N(C)C)C(=O)C(C(N)=O)C(=O)[C@]3(O)C(=O)C1C2=O (some centres undefined) the results were A3A deaminase 54*, MLLE-PAM2 inh 5, APOBEC3G inh 12, A3A conf 30* and UDG ctr A3A -2.
Cc1cccc(OCc2nnc(-c3ccc(F)cc3)o2)c1 was read as A3A deaminase 0, MLLE-PAM2 inh -5 and APOBEC3G inh -3.
For [O-][N+](=Cc1ccccc1)c1ccc(Cl)cc1 the results were MLLE-PAM2 inh 10.
Cc1ccc(NC(=O)COC(=O)c2ccc([N+](=O)[O-])o2)cc1S(=O)(=O)N1CCCCCC1 was read as A3A deaminase -2, PABP FP inh inactive, eIF4H FP inh 46, MLLE-PAM2 inh 9, APOBEC3G inh -3 and PHOSPHO1 inh -29.
`CC1(C)CC(=O)C(C(=O)C2CCN(S(=O)(=O)c3ccccc3)CC2)C(=O)C1` gave A3A deaminase 47*, PABP FP inh inactive, eIF4H FP inh 0, MLLE-PAM2 inh 11, APOBEC3G inh -7, PHOSPHO1 inh 28, A3A conf -5 and UDG ctr A3A 1.
Screening CCOc1cc(N2CCOCC2)c(OCC)cc1NS(=O)(=O)c1cc(NC(C)=O)ccc1OC returned A3A deaminase 46*, PABP FP inh inactive, eIF4H FP inh 59*, MLLE-PAM2 inh -12, APOBEC3G inh 6, PHOSPHO1 inh 19, A3A conf 20* and UDG ctr A3A -3.
Screening C1CCN(c2nc3nonc3nc2N2CCCCC2)CC1 returned A3A deaminase 3, PABP FP inh inactive, eIF4H FP inh 0, MLLE-PAM2 inh 9, APOBEC3G inh 1 and PHOSPHO1 inh -18.
For CC(C)(C)c1ccc(NC(=O)N2CCCN(c3c(Cl)cncc3Cl)CC2)cc1 the results were A3A deaminase -1, PABP FP inh inactive, eIF4H FP inh -4, MLLE-PAM2 inh 8, APOBEC3G inh -5 and PHOSPHO1 inh 25.
CCCCCn1ccc(=N)cc1 was read as A3A deaminase 62*, MLLE-PAM2 inh -114, APOBEC3G inh 28, PHOSPHO1 inh 93*, A3A conf 72* and UDG ctr A3A -3.
`CCn1nc(C(=O)Nc2ccc(S(=O)(=O)Nc3ncccn3)cc2)c2ccccc2c1=O` gave A3A deaminase 3, PABP FP inh inactive, eIF4H FP inh 3, MLLE-PAM2 inh -12, APOBEC3G inh -5 and PHOSPHO1 inh -15.
`COc1ccccc1N(CC(=O)Nc1ccc2c(c1)OCO2)S(=O)(=O)c1ccccc1` gave A3A deaminase 49*, PABP FP inh inactive, eIF4H FP inh 4, MLLE-PAM2 inh -123, APOBEC3G inh 17, PHOSPHO1 inh 92*, A3A conf 64* and UDG ctr A3A -4.
`C[n+]1ccc(C(=O)Nc2ccccc2Cl)cc1` gave A3A deaminase 73*, PABP FP inh active, eIF4H FP inh 10, MLLE-PAM2 inh -109, APOBEC3G inh 14, PHOSPHO1 inh -137, A3A conf 69* and UDG ctr A3A -2.
`CCN1CCN(S(=O)(=O)c2ccc(Cl)c(C(=O)N(CC)CC(=O)Nc3ccc(OC)cc3)c2)CC1` gave A3A deaminase 54*, MLLE-PAM2 inh -128, APOBEC3G inh 17, PHOSPHO1 inh -36, A3A conf 71* and UDG ctr A3A -1.
O=C(O)COc1ccc(/C=C/c2nc3ccc([N+](=O)[O-])cc3s2)cc1 was read as A3A deaminase -2, PABP FP inh inconclusive, eIF4H FP inh 63, MLLE-PAM2 inh -68, APOBEC3G inh -5 and PHOSPHO1 inh -3.
`COc1ccc(-c2nnc3ccc(SCC(=O)N4CCCC4)nn23)cc1` gave A3A deaminase -1, PABP FP inh inactive, eIF4H FP inh -4, MLLE-PAM2 inh 7, APOBEC3G inh -6 and PHOSPHO1 inh 15.
Cc1n(-c2ccccc2)c2ccc(Cl)cc2[n+]1CCO was read as A3A deaminase 50*, PABP FP inh active, eIF4H FP inh 1, MLLE-PAM2 inh -93, APOBEC3G inh 16, PHOSPHO1 inh 10, A3A conf 75* and UDG ctr A3A -2.
Screening Nc1nnc(SCC(=O)N2CCN(Cc3ccccc3)CC2)s1 returned A3A deaminase 64*, PABP FP inh inactive, eIF4H FP inh -4, MLLE-PAM2 inh -96, APOBEC3G inh 20, PHOSPHO1 inh 51 and A3A conf 24.
For C[C@H](NC(=O)N1CCn2c1nc1ccccc12)C(=O)NCCc1ccccc1 the results were A3A deaminase -1, PABP FP inh inactive, eIF4H FP inh -6, MLLE-PAM2 inh 1, APOBEC3G inh -1 and PHOSPHO1 inh 54.
Screening COc1ccc(NS(=O)(=O)c2csc(C(=O)N3CCCC3)c2)c(OC)c1 returned A3A deaminase -1, PABP FP inh inactive, eIF4H FP inh -3, MLLE-PAM2 inh 10, APOBEC3G inh -1 and PHOSPHO1 inh 38.
Screening CCn1c(C)c2c([n+]1CC)CC(C)(C)CC2=O returned A3A deaminase 59*, PABP FP inh inactive, eIF4H FP inh 4, MLLE-PAM2 inh -121, APOBEC3G inh 27, PHOSPHO1 inh 91*, A3A conf 76* and UDG ctr A3A -4.
For CCCC[n+]1ccn(-c2nc3c([N+](=O)[O-])cccc3n2C)c1 the results were A3A deaminase 68*, MLLE-PAM2 inh -124, APOBEC3G inh 17, PHOSPHO1 inh 5 and A3A conf 78*.
For Cn1nc([N+](=O)[O-])nc1S(C)(=O)=O the results were A3A deaminase 88*, PABP FP inh inactive, eIF4H FP inh 98, MLLE-PAM2 inh 27, APOBEC3G inh 10, PHOSPHO1 inh 36, A3A conf 88* and UDG ctr A3A -4.
Screening COC1=C(Br)C(=O)c2ncccc2C1=O returned MLLE-PAM2 inh 25.
